# FAS-TE inh – inhibitors of human fatty acid synthase thioesterase domain. recombinant FAS-TE, OMFH fluorogenic substrate, fluorescence endpoint. AID 602261. inhibition, % at 15 µM. 0.67% of 360,000 active;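 active means compounds whose normalised, plate-corrected inhibition of enzyme fluorescence in the single-dose primary screen is 50% or more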
# Target sequence (P49327 whole entry, looked up, the tested form may be a part): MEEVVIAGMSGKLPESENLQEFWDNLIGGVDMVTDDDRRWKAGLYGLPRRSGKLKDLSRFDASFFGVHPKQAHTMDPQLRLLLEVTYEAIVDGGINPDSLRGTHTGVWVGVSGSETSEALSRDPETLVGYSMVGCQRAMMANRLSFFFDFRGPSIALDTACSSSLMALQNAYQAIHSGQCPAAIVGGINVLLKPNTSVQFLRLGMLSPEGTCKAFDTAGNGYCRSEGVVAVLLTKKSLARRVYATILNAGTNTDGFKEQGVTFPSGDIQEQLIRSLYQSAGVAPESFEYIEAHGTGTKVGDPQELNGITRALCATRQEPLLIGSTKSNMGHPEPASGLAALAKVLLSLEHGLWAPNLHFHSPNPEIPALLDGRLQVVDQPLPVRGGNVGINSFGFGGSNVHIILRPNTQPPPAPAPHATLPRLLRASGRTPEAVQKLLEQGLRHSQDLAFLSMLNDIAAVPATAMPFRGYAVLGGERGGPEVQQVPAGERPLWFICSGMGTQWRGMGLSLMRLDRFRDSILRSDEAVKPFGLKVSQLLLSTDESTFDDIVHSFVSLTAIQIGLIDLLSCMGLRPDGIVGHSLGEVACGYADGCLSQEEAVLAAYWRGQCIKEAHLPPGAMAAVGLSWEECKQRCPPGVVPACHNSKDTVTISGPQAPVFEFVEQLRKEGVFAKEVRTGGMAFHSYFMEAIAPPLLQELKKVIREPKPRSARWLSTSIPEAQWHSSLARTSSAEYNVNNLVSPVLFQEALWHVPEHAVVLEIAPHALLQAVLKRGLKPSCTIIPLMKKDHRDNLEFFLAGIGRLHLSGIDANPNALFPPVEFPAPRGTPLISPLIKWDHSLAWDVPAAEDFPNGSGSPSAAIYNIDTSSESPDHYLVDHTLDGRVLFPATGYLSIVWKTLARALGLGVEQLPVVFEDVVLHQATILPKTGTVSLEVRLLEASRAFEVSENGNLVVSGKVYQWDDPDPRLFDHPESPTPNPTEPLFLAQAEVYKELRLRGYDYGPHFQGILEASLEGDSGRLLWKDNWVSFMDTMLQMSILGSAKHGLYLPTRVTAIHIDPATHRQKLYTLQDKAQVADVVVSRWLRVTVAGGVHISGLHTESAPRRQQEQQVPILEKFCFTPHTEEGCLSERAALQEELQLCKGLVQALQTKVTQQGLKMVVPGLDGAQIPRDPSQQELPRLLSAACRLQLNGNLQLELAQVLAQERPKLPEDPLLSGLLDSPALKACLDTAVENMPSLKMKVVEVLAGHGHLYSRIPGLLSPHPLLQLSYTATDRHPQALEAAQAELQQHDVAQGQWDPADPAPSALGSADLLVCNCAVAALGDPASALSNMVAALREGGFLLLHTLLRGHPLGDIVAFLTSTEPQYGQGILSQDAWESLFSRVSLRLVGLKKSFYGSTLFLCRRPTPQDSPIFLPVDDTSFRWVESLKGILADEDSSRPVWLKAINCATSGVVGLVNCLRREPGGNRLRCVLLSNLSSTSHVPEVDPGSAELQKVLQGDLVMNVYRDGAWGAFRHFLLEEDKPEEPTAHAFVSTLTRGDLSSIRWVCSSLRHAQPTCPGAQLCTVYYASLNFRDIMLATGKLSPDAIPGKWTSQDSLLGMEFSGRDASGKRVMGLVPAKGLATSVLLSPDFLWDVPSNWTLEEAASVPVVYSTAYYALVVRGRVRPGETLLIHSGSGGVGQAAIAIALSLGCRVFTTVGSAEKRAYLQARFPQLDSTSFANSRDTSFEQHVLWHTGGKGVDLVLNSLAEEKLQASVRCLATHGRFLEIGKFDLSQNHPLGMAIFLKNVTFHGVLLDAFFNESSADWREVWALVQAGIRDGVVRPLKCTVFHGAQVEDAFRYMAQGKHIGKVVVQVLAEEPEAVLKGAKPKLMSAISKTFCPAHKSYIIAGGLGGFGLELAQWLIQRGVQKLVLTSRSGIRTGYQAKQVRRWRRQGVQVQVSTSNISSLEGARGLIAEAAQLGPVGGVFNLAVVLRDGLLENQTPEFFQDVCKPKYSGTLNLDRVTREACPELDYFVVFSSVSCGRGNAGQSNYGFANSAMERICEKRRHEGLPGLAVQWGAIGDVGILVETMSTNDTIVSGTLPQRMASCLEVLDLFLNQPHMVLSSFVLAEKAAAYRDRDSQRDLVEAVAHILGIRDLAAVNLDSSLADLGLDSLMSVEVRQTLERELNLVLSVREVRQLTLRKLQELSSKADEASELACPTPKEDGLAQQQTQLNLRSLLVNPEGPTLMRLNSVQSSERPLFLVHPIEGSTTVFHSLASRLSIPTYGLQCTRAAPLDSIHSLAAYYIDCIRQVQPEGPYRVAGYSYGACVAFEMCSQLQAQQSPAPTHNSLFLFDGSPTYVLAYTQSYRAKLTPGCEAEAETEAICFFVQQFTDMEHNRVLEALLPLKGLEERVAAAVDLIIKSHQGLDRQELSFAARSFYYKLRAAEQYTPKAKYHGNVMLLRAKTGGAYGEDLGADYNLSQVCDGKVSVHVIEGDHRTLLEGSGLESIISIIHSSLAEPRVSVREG
# NR3A LBD binder – NR3A (human) ligand-binding domain modulation; Tm shift relative to glycine control, % at 25 µM; 2.5% of 340,000 active; NR3A LBD differential scanning fluorimetry, Tm shift; 0% = protein alone, 100% = glycine-bound protein;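 active means melting temperature shift of at least 10% of the positive control shift, at one fixed dose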
# MPTP inh – permeability transition pore inhibition; inhibition, % at 10 µM; 1.4% of 360,000 active; isolated mouse mitochondria, Ca2+ swelling absorbance, 30 min;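 active means inhibition of 50% or more, scaled per plate between neutral and stimulator controls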
# Myeloid diff 2 – promotes myeloid progenitor differentiation. ER-HoxA9 myeloid progenitors, lysozyme-GFP differentiation, flow cytometry. calls only at 10 µM. 1% of 360,000 active. AID 624256;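 active means normalized GFP-positive differentiation at or above the plate's own cutoff, the solvent-only control mean plus 3 SD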;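 further: cells exposed to compound for four days before flow analysis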
# rCAG binder – binds r(CAG) RNA repeats | r(CAG) RNA repeat, TO-PRO-1 dye displacement fluorescence | inhibition, % at 3 µM | 1.3% of 370,000 active;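 active means inhibition above the plate cutoff, the mean of all test compounds on that plate plus 3 SD, cut at about 35% in these data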;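 further: higher means more dye released from RNA so lower well fluorescence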
# Numbers stand for hits; – = inactive; ? = inconclusive; · = no result shown; + = active, no number. Most compounds without a hit are left out; they make up all but 5.7% or so of the library.
SMILES,FAS-TE inh,NR3A LBD binder,MPTP inh,Myeloid diff 2,rCAG binder
O=C(Nc1ccc2c(c1)OCCO2)c1cccc(Cl)c1,–,–,–,–,–
C#Cc1ccc(C(=O)Nc2ccc(N3CCC(C)CC3)c(C(N)=O)c2)cc1,–,27.3,–,–,–
CC(C)[C@@H](C)/C=C/[C@@H](C)[C@H]1CC[C@@H]2[C@]1(C)CCC1[C@]23C=C[C@]2(C[C@@H](O)CC[C@]12C)N(c1cnccn1)O3 (stereo not given in full),·,·,·,·,–
O=C(NN1C(=O)C2C3CCC(O3)C2C1=O)c1ccc(Cl)cc1 (stereo not given),–,–,–,–,–
O=[N+]([O-])c1cc(S(=O)(=O)Nc2ccccc2)ccc1NCc1ccccc1,–,–,–,–,–
CC(C)C(C(=O)NCc1ccccc1)N1CCN(CCN2CCOCC2)CC1 (stereo not given),·,·,·,·,–
Cc1ccc(NC(=O)OCCCN2C(=O)CCC23CCC(C)CC3)cc1 (stereo not given),·,·,·,·,–
Nc1ncnc2c1ncn2[C@@H]1O[C@H](CO)[C@@H](O)[C@H]1O,–,–,–,+,–
CCOc1ccc2nc(NC(=O)c3ccccn3)sc2c1,–,–,–,–,–
CCn1cc(/C=C(\NC(=O)c2ccccc2Cl)C(=O)NCCN2CCOCC2)c2ccccc21,–,–,–,–,–
CCCN(C(=O)C1CCN(S(=O)(=O)c2ccc(OC)c(OC)c2)CC1)C1CCS(=O)(=O)C1 (stereo not given),–,–,–,–,–
COc1cc(C(=O)Nc2nc(-c3ccc(Cl)cc3)c(C)s2)ccc1OCC(=O)Nc1ccc(F)cc1,–,18,–,–,–
CC(C)(C)c1cccc(N/C(=C\C(=O)c2ccccc2)c2ccccc2)c1,·,·,·,·,–
O=C(CCN1CCCCCC1)Nc1ccccc1F,–,–,–,–,–
C[C@H]1CN([C@@H](C)CO)C(=O)c2cccc(NC(=O)Nc3ccc(C(F)(F)F)cc3)c2O[C@@H]1CN(C)Cc1ccc(Cl)c(Cl)c1,77,12,–,–,–
COc1ccc2cc(C(=O)Nc3ccc(F)cc3)sc(=O)c2c1OC,–,20.9,–,–,–
COc1ccc(/C=C/c2nc3cc(-c4ccccc4)ccc3o2)cc1O,–,17,–,–,–
N#Cc1ccccc1Cn1cc(/C=N/Nc2ccc([N+](=O)[O-])cn2)c2ccccc21,–,–,–,+,–
COc1ccc2c(c1)CN1CN(CC(C)C)S(=O)(=O)CC21 (stereo not given),·,·,·,·,–
Cc1ccnc(N=O)c1,–,–,–,–,–
Cc1nc(CC(=O)c2ccc(O)c(C)c2O)cs1,–,–,–,–,–
COc1ccc(C(=O)/C=C/c2ccc(O)cc2)c(O)c1CC=C(C)C,–,15,–,–,53
CC(=O)Nc1cccc(-c2csc(Nc3ccc(Cl)cn3)n2)c1,–,14,–,–,–
Cc1ccc(CNC(=O)c2oc3ccc(S(=O)(=O)N4CCOCC4)cc3c2C)cc1,–,–,–,–,–
COCCn1c(SCC(=O)N2CCCC2)nc2c(c1=O)SCC2,–,·,–,–,–
SMILES,FAS-TE inh,NR3A LBD binder,MPTP inh,Myeloid diff 2,rCAG binder
COc1ccccc1N(C)S(=O)(=O)c1ccc(C(=O)OCC(=O)c2c[nH]c3ccccc23)cc1,–,23.3,–,–,–
CC(=O)Nc1ccc(S(=O)(=O)Nc2nc3ccccc3nc2Cl)cc1,–,38,–,–,–
O=C(CSc1nnc(Cc2ccccc2)n1-c1cccc(Cl)c1)NNC(=O)Cc1ccccc1,–,–,–,–,–
O=C(Nc1cccc2ccccc12)c1ccc([N+](=O)[O-])o1,–,–,–,·,–
COc1ccc(-c2cn3c(C)c(C(=O)Nc4ccncc4)sc3n2)cc1,–,–,–,–,–
O=C(NCC(=O)N(c1cccnc1)C(C(=O)NC1CCCCC1)c1cccnc1)c1ccco1 (stereo not given),–,–,–,–,–
O=C(CNS(=O)(=O)c1ccc(Br)s1)N1CCC(N2CCCCC2)CC1,–,13,–,–,–
CCC(=O)Nc1ccc(Cl)c(NC(=S)NC(=O)COc2ccc(Cl)cc2)c1,–,25.9,–,–,–
COc1ccc(N2CCN(C(=O)COC(=O)c3ccco3)CC2)cc1,–,–,–,+,–
O=C(/C=C/c1ccccc1)N/C(=C/c1ccccc1)C(=O)Nc1cccc(C(=O)O)c1,–,–,–,–,–
COc1cc(Br)c(/C=C/c2ccc3cccc(O)c3n2)cc1OC,–,–,–,–,–
Cc1ccc(/C=C/C(=O)Nc2cccc(S(=O)(=O)N3CCOCC3)c2)o1,–,–,–,+,–
CC1=NN(c2nc(-c3ccc(C)cc3)cs2)C(=O)C1N=Nc1ccccc1O (stereo not given),–,11,–,?,–
Cc1cccc(Nc2nnc(SC/C(O)=C(\C#N)c3nc4ccccc4[nH]3)s2)c1,–,10,–,–,–
CCCC(=O)N1CCC1(C)C(=O)Nc1ccc(OC)c(OC)c1 (stereo not given),–,·,–,–,–
Cc1ccc(-n2nc(-c3ccccc3)cc2Nc2ccccc2N)cc1,–,–,–,–,–
CC(C)(C)c1ccc(C(=O)Nc2nnc(Cc3c[nH]c4ccccc34)s2)cc1,–,26,–,–,–
c1ccc2cc(C3OCC4(CCCC4)CO3)ccc2c1,–,·,–,–,–
Cc1ccc(NC(=O)Nc2ccc(Cl)c(Cl)c2)nc1,–,12,–,–,–
O=C1CNC(=S)N1Cc1ccc(F)cc1,–,72.0,–,–,·
COc1ccc2cc(C(=O)Nc3ccc(Cl)cc3)sc(=O)c2c1OC,–,22.2,–,–,–
O=S(=O)(c1ccc2ccccc2c1)N1CCN(C(=S)Nc2ccc(F)cc2)CC1,–,–,–,–,–
COc1cccc(C2NC(=S)NC(C)=C2C(C)=O)c1 (stereo not given),·,·,·,·,–
O=C(CSc1nnc(-c2cccc(Cl)c2)n1Cc1ccco1)c1ccc(F)cc1,·,·,·,·,–
O=C(Nc1ccc(Cl)cc1)Nc1ccc(-c2cnco2)cc1,–,37,–,–,–
SMILES,FAS-TE inh,NR3A LBD binder,MPTP inh,Myeloid diff 2,rCAG binder
COC(=O)[C@]12CCCCC=C1N(Cc1ccc(OC)cc1)C(=O)[C@@H]2CC(=O)NCc1ccc(OC)c(OC)c1,·,·,·,·,–
Cc1ccc(COC(=O)CN2C(=O)NC3(CCCCC3C)C2=O)cc1 (stereo not given),–,11,–,–,–
Cc1cc(=O)n2nc(N3CCC(C(=O)NCC(C)c4ccccc4)CC3)sc2n1 (stereo not given),–,10,–,–,–
O=C(Nc1ccc(-c2csc(-c3ccccc3)n2)cc1)c1ccccc1,–,13,–,–,–
O=C(Nc1ccc(NC(=O)c2ccco2)c(Cl)c1)c1ccc2c(c1)OCCO2,–,31,–,–,–
CN(C)c1ccc(C(=O)Nc2ccc(S(=O)(=O)Nc3nccs3)cc2)cc1,–,–,–,–,35
O=C(NNC(=O)c1cc(-c2ccncc2)nc2ccccc12)Nc1ccc(F)cc1,–,–,–,–,–
CN(C)S(=O)(=O)c1ccc(Cl)c(NC(=O)COc2ccccc2[N+](=O)[O-])c1,–,12.8,–,–,–
